# Test results: PubChem BioAssay (Tox21)
# Records with an inconclusive call do not appear. A call without a number means that no potency is given here. Calls of active or inactive are those of the source. The call rests on the fitted dose curve; in most records, active means well fitted inhibition curve with a large enough effect in the repeat runs; inconclusive means weak or mixed curves, or effect the other way; inactive means no such curve, though single readings can be large or run the other way.
# Test: qHTS assay to identify small molecule antagonists of the retinoic acid receptor (RAR) signaling pathway (AID 1159552; further: nearly all actives have a fitted effect of over 50% in size)
# Details: C3RL4 RARE luciferase reporter, retinol-stimulated, 6 h; series mostly up to 92.4 µM
# Source text: National Center for Advancing Translational Sciences [NCATS]
# NIH Chemical Genomics Center [NCGC]
# U.S. Environmental Protection Agency [EPA]
# National Institutes of Environmental Health Sciences [NIEHS]
# National Toxicology Program [NTP]
# U.S. Food and Drug Administration [FDA]
# All-trans Retinoic acid (atRA) is the potent natural metabolite of retinol and plays an important role in normal embryonic development and maintenance of cellular phenotype in adult animals. atRA is the activating ligand for the retinoic acid receptors (RARs) which form heterodimers with retinoid X receptors (RXRs) on the retinoic acid response element (RARE). Through activation of the RAR/RXRs nuclear receptors, atRA regulates the transcription of a large number of protein-coding genes and regulatory RNAs. Intracellular levels of atRA are controlled by the retinol signaling pathway (RSP) that regulates the biosynthesis and catabolism of atRA to maintain physiological levels. Chemicals that interfere with the RSP can cause abnormal intracellular levels of atRA and therefore are potential developmental toxicants. To assess compounds for the potential adverse effect on embryonic development through interfering with retinol signaling, a cell-based RARE luciferase reporter gene assay was used. C3RL4 cell line (OARSA/CFSAN/FDA, Laurel, MD) was used to screen Tox21 10K compound library for identifying inhibitors of the RSP.
# Tox21 Assay Protocol Summary:
# C3RL4 cells were seeded at 1,000/well in 4 uL of assay medium into white solid 1,536-well tissue culture plates (Greiner Bio-One North America Inc. Monroe, NC) using a Multidrop Combi (Thermo Scientific, Waltham, MA) dispenser. After incubation at 37 C and 5% CO2 for an overnight, 23 nL of compounds dissolved in DMSO, positive control or DMSO only were transferred by a Pintool station (Kalypsys, San Diego, CA). One ul of 1 uM (final concentration) of Retinol was added right after the compound addition by using a Flying Reagent Dispenser (FRD) (Aurora Discovery, San Diego, CA). After 6 hr incubation at 37 C and 5% CO2, 5 uL of Amplite Luciferase reagent (AAT Bioquest Inc. Sunnyvale, CA) was added to each assay plate using an FRD. Luminescence was quantified on a ViewLux plate reader (PerkinElmer, Waltham, MA) after 30 min incubation at room temperature.
# Potency means the concentration at half of the fitted maximal effect.
row,SMILES,Potency
1,N#C/C=C/C#N,inactive
2,N#CNC#N,inactive
3,c1ccc(OCC2CO2)cc1 (stereo not given),inactive
4,CCCCCCCCCC[N+](C)(C)CCCCCCCCCC,12.2 µM (active)
5,N#CCCO,inactive
6,CC(C)CC(C)Nc1ccc(Nc2ccccc2)cc1 (stereo not given),inactive
7,CC(C)(C)c1cc([N+](=O)[O-])cc(C(C)(C)C)c1O,15.4 µM (active)
8,Cc1ccc(C(=O)Cl)cc1,inactive
9,CCCN(CCC)c1c([N+](=O)[O-])cc(S(N)(=O)=O)cc1[N+](=O)[O-],48.6 µM (active)
10,CC(=O)c1ccc(-c2ccccc2)cc1,inactive
11,CCc1nn(C)c(C(=O)NCc2ccc(C(C)(C)C)cc2)c1Cl,27.3 µM (active)
12,COc1ccc(/C(=C/C(=O)N2CCOCC2)c2ccc(Cl)cc2)cc1OC,inactive
13,CC(O)C#N (stereo not given),inactive
14,Oc1ccc(C(=C(Cl)Cl)c2ccc(O)cc2)cc1,inactive
15,CC(C)(COCC1CO1)COCC1CO1 (stereo not given),inactive
16,N#C/C=C/c1ccccc1,inactive
17,ClC1=C(Cl)C2(Cl)C3C(Cl)C(Cl)CC3C1(Cl)C2(Cl)Cl (stereo not given),54.5 µM (active)
18,N#Cc1c(-c2ccc(Cl)cc2)[nH]c(C(F)(F)F)c1Br,0.545 µM (active)
19,O=C(NC(=O)c1c(F)cccc1F)Nc1cc(Cl)c(OC(F)(F)C(F)F)c(Cl)c1,inactive
20,OC(c1ccc(Cl)cc1)(c1ccc(Cl)cc1)C(Cl)(Cl)Cl,inactive

row,SMILES,Potency
1,ClCCN1CCOCC1,inactive
2,FC(F)(F)c1cccc(C2=CCN(CCc3ccc4ccccc4c3)CC2)c1,inactive
3,ClC1=C(Cl)[C@]2(Cl)[C@@H]3[C@@H](Cl)[C@H](Cl)C[C@@H]3[C@@]1(Cl)C2(Cl)Cl,inactive
4,Cc1ccc(OP(=O)(Oc2ccccc2)Oc2ccccc2)cc1,inactive
5,CCOCn1c(-c2ccc(Cl)cc2)c(C#N)c(Br)c1C(F)(F)F,3.06 µM (active)
6,Clc1ccc(CCC(Cn2ccnc2)Sc2c(Cl)cccc2Cl)cc1 (stereo not given),inactive
7,C[As+](C)(C)CC(=O)[O-],inactive
8,CC(C)(C)c1ccc(CSc2cnn(C(C)(C)C)c(=O)c2Cl)cc1,inactive
9,ClC(Cl)=C(c1ccc(Cl)cc1)c1ccc(Cl)cc1,inactive
10,Nc1ccccc1C(=O)Oc1ccc2ccccc2c1,inactive
11,CCS(=O)(=O)c1cccnc1S(=O)(=O)NC(=O)Nc1nc(OC)cc(OC)n1,inactive
12,Cc1ccc(CCl)cc1,inactive
13,CN(C)CCc1c[nH]c2ccc(O)cc12,inactive
14,Oc1c(Cl)c(Cl)cc(Cl)c1Cl,66.7 µM (active)
15,N#CSCSC#N,24.9 µM (active)
16,CC(Cl)CN(C)C (stereo not given),inactive
17,COP(N)(=S)OC,inactive
18,CC1(C)CN=C(NN=C(/C=C/c2ccc(C(F)(F)F)cc2)/C=C/c2ccc(C(F)(F)F)cc2)NC1,9.69 µM (active)
19,BrC(Br)C(Br)(Br)Br,30.8 µM (active)
20,NNC(=O)c1ccccc1,inactive
